Measurements: PubChem BioAssay AID488815 (Broad Institute, 2010)
Entries with a potency or affinity are not part of this list. Results filed as inconclusive are left out. A number with no mark means an inactive call. No rule for the calls is given here.

These compounds were tested against CAAX prenyl protease 1 (Saccharomyces cerevisiae (strain ATCC 204508 / S288c)) (UniProt P47154) (assay: yeast CAAX protease Ste24 inhibition – biochemical, S. cerevisiae, plate reader, cherry-pick, dose response (AID 488815;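 also: 0% = neutral control wells and -100% = no enzyme wells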)). Conditions: series mostly up to 10 µM; activity change, negative = inhibition: at the top concentration.
Chain of CAAX prenyl protease 1 (Saccharomyces cerevisiae (strain ATCC 204508 / S288c)) (P47154 whole entry, looked up): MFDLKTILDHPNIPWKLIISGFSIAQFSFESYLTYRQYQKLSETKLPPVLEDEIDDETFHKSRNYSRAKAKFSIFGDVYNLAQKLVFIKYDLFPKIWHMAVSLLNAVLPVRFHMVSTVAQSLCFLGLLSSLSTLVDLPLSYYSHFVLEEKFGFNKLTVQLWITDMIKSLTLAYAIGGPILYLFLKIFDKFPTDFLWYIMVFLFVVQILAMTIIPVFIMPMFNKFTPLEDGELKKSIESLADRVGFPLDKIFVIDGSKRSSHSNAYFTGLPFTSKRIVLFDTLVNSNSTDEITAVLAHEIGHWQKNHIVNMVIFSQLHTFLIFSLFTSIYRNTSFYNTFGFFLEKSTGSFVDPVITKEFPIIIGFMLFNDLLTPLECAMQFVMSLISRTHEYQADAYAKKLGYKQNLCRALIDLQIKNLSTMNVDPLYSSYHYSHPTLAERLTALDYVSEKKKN
`CC(C)N1CCN(S(=O)(=O)c2ccc3ccccc3c2)CC1` was tested, and the “activity change, negative = inhibition” value was 4.94%.
In the case of `O=C(Nc1ccc2c(c1)CCC2)c1ccccc1Br`, the “activity change, negative = inhibition” value was -24%.
With `CCN(CC)CCN(C(=O)c1ccc2ccccc2c1)c1nc2ccc(F)cc2s1` the “activity change, negative = inhibition” value was 18.9%.
In the case of `CC1CCc2c(sc(NC(=O)COC(=O)c3ccccc3NCc3ccco3)c2C#N)C1` (stereo unspecified), the “activity change, negative = inhibition” value was -174%.
For `COc1ccc(C(=O)/C=C/c2ccc(OC)cc2OC)c(O)c1`, the “activity change, negative = inhibition” value was 22.4%.
For `O=C(CCNS(=O)(=O)c1ccc2[nH]c(=O)oc2c1)NCc1ccccc1`, the “activity change, negative = inhibition” value was 8.12%.
For `CN(C(=O)COC(=O)c1cc([N+](=O)[O-])ccc1Sc1ccccc1)C1CCS(=O)(=O)C1` (stereo unspecified), the “activity change, negative = inhibition” value was 25.6%.
For `CCOc1ccc(N(CC(=O)NC2CC3CCC2C3)S(=O)(=O)c2ccccc2)cc1` (stereo unspecified), the “activity change, negative = inhibition” value was 22.7%.
With `COc1ccccc1NC(=O)CN(c1ccc(C23CC4CC(CC(C4)C2)C3)cc1)S(C)(=O)=O` the “activity change, negative = inhibition” value was 4.28%.
`C/C(CC1(O)C(=O)Nc2ccccc21)=N\O` (stereo unspecified) was tested, and the “activity change, negative = inhibition” value was 50%.
For `CCO[C@@H]1OC(C(=O)N2CCN(Cc3ccccc3)CC2)=C[C@H](c2ccccc2)[C@H]1CCCO`, the “activity change, negative = inhibition” value was 20.8%.
In the case of `COc1ccc(C2CC(c3ccccc3)=NN2C(=O)c2ccc(Cl)c([N+](=O)[O-])c2)cc1` (stereo unspecified), the “activity change, negative = inhibition” value was 3.76%.
With `O=C(Nc1ccccc1-c1nc2ccccc2[nH]1)c1ccc(N2C(=O)CCC2=O)cc1` the “activity change, negative = inhibition” value was 30.1%.
For `CN(C(=O)c1ccc2c(c1)SC1=NS(=O)(=O)CCN12)C(c1ccccc1)c1ccccc1`, the “activity change, negative = inhibition” value was 2.89%.
For `CC(C)(C)OC(=O)N1CCC(c2cc(=O)n3[nH]cc(C(=O)Nc4ccc(F)c(Cl)c4)c3n2)CC1`, the “activity change, negative = inhibition” value was -30.2%.
For `O=C1NC2(C=Cc3c(ccc4ccccc34)O2)Oc2ccccc21` (stereo unspecified), the “activity change, negative = inhibition” value was 2.33%.
